Screens deposited in PubChem by National Center for Advancing Translational Sciences (NCATS).
AmpC inh detg – AmpC beta-lactamase inhibition with detergent present; P00811; AmpC hydrolysis of nitrocefin, absorbance 480 nm, 0.01% Triton; Potency, µM (series often up to 114 µM), for the others: at the highest dose activity change, negative = inhibition, usual class: inhibitors; 370,000 tested, 0.041% active; AID 485294;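 further: potency means the concentration at half of the fitted maximal effect; 0% = no-compound wells and -100% = no-enzyme wells; nearly all actives have a fitted effect of over 25% in size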
Target sequence (P00811 whole entry, looked up): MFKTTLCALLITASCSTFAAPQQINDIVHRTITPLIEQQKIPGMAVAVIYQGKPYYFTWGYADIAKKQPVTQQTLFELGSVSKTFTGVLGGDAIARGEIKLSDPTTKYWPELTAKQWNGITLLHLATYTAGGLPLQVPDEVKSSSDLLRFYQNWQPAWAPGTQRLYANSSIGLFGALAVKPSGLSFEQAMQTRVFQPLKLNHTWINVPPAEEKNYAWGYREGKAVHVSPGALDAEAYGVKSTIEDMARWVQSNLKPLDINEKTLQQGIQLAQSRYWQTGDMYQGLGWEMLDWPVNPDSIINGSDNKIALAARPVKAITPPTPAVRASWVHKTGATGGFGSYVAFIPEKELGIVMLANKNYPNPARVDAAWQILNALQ
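20 mM phosphate pH 7.0 + 0.01% (detergent screen) or 0.0001% Triton X-100; 5.3 nM AmpC reagent; cpd preinc 15 min RT; nitrocefin (800 uM stock) to start; A480 q20 s × 4 min; Activity was normalised to no-enzyme and no-compound control wells.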
CHX counter – affects cycloheximide protein synthesis inhibition readout, counter-screen; cell reporter, cycloheximide protein synthesis inhibition counterscreen; max response, %; 300,000 tested, 12% active; AID 2314; in the data active means max response mostly above about 13%, no sharp cut-off; inactive means mostly below about 14%; further: read at 38.3 µM for the half of the compounds with a filed dose; 0% is about no effect
NS1 inh – inhibitors of influenza NS1 protein function. AID 2326. 270,000 tested, 0.4% active. Potency, µM (top dose mostly 46.1 µM), without a hit: at the highest dose activity, positive = more growth; calls by dose curve; further: potency means the concentration at half of the fitted maximal effect; actives are rising curves; nearly all actives have a fitted effect of over 50% in size
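A cell-based growth assay was used: compounds that relieve NS1-induced slow growth of budding yeast raise OD600. Assay medium was yeast nitrogen base with ammonium sulphate and -URA supplement, pH 6.0, with 2% galactose.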
AmpC inh no detg – blocks E. coli AmpC beta-lactamase in detergent-free assay; P00811; Potency, µM (doses to about 57.1 µM), for inactives: top-dose activity change, negative = inhibition, actives largely listed as inhibitors; 330,000 tested, 0.52% active; AmpC nitrocefin hydrolysis, absorbance 480 nm, 0.0001% Triton;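 further: potency means the concentration at half of the fitted maximal effect; plate controls were no compound for no effect and no enzyme for full effect; nearly all actives have a fitted effect of over 20% in size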
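20 mM phosphate pH 7.0 + 0.01% (detergent screen) or 0.0001% Triton X-100; 5.3 nM AmpC reagent; cpd preinc 15 min RT; nitrocefin (800 uM stock) to start; A480 q20 s × 4 min; Activity was normalised to no-enzyme and no-compound control wells.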
Shiga inhibitor – inhibitors of Shiga toxin in Vero cells | Vero cells, Shiga toxin protein synthesis inhibition reporter | inhibition, % at 38.7 µM | 290,000 tested, 9.2% active | AID 2315; in the data active means inhibition mostly above about 28%, no sharp cut-off; inactive means mostly below about 43%; further: 0% is about no effect
* marks the source's active call; other numbers are inactive results; ? = inconclusive; . = not tested or not shown; + = active, no number; [ ] = another dose, or the depositor's remark. The sample as a whole holds a higher share of hits than the screen did. Unless noted, the call rests on the fitted dose curve; in most records, active means well fitted curve in the direction sought with a large enough effect; inconclusive means small, poorly fitted or top-dose-only effect, or another doubt; inactive means no such curve, though single readings can be large; an effect the other way counts as inactive or inconclusive.

SMILES	AmpC inh detg	CHX counter	NS1 inh	AmpC inh no detg	Shiga inhibitor
COc1cc(NC(=O)c2ccccc2F)ccc1NC(=O)c1cc2ccccc2o1	-1%	-1	13%	-14%	-5
Cc1ccc(Nc2nc(-c3sc(NC(=O)c4ccco4)nc3C)cs2)cc1	-2%	20*	?	-11%	36
CN(C(=O)c1ccc(Br)o1)C1(C)CCS(=O)(=O)C1 (stereo not drawn)	?	5	-9%	-15%	-8
CCOc1ccc2nc(NC(=O)Cn3[nH]c(=O)c4ccccc4c3=O)sc2c1	10%	41*	0%	2%	53*
O=C(Cc1ccc(-c2ccccc2)cc1)NC1CCCC1	-12%	1	.	-4%[11.4 µM]	-14
Cc1ccc(-c2c(C3C4C=CCC(C)C4C(=O)N3Cc3ccccc3)ccc3ccccc23)cc1 (stereo not drawn)	.	8	.	.	-7
O=C(/C=C/c1cccs1)Nc1ccc(Br)cn1	-9%	43*	0%	-24%	60*
CN(C)c1ccc(C2CC(=O)C=C(Nc3ccccc3N)C2)cc1 (stereo not drawn)	-1%	40*	-1%	-4%	68*
Cc1ccc(/C=C/C2=Cc3c(sc(NC(=O)CSc4n[nH]c(N)n4)c3C#N)C(C)(C)C2)o1	-7%	-1	18%	13µM*	11
CCc1nc2oc3ccccc3c(=O)c2c(=O)n1CCOC	?	-1	-3%	-11%	-1
COC(=O)Cc1nc(NC(=O)c2cccs2)sc1C	2%	35*	-7%	-5%	54*
Cn1cc(Cl)c(C(=O)Nc2nc3ccccc3s2)n1	1%	42*	6%	3%	71*
CC(C)(C)C(=O)NC(=S)Nc1ccccc1F	2%	26*	-2%	-13%	40
O=c1c(N2CCc3ccccc3C2)csc2ccc(Br)cc12	12%	.	.	.	.
COc1cc(/C=N/Nc2nc(=O)[nH]nc2C)cc([N+](=O)[O-])c1O	0%	25*	4%	-36%	57*
Cc1cc(C)cc(OCC(=O)NNC(=O)c2cc(C)[nH]n2)c1	-18%	-1	12%	-13%	35
CCCNS(=O)(=O)c1ccc(NC(=O)Cc2cccs2)cc1	3%	19*	-4%	-16%	21
COc1ccccc1C(=O)Nc1ccc2c(c1)nc(CN1CCCCC1)n2C	2%	18	4%	-19%	36
COc1cc(/C=N/NC(=O)Cn2nnc3ccccc32)ccc1O	4%	8	2%	-29%	19
CC(C)c1ccc(C2=CC(c3cccc(Cl)c3)n3c(nc4ccccc43)N2)cc1 (stereo not drawn)	5%	.	.	.	.
COc1cc(NC(=O)c2cccc3c2C(=O)N(C2CCCCC2)C3)cc(OC)c1	-3%	.	.	.	.
c1ccc(CSc2nc3ccccc3[nH]2)cc1	-5%	44*	-3%	-19%	57*
CC(C)c1nc2sc3c(SCC(=O)NCc4ccco4)ncnc3c2c2c1CCC2	-3%	2	6%	30%	-9
O=C(COC(=O)c1ccccc1O)Nc1cccc(S(=O)(=O)N2CCCC2)c1	-7%	.	.	-46%	.
COc1cc(/C=C/c2ccc3cccc(OC)c3n2)c(O)c([N+](=O)[O-])c1	-9%	1	.	56%	18
SMILES	AmpC inh detg	CHX counter	NS1 inh	AmpC inh no detg	Shiga inhibitor
COc1cccc(NC(=O)c2ccc3c(c2)CCN3S(C)(=O)=O)c1	23%	17*	4%	-5%	50*
C/C(=N/NC(=O)c1ccoc1C)c1ccc(NC(=O)c2ccncc2)cc1	1%	63*	-2%	-33%	104*
COc1cccc(NC(=O)c2ccc3c(c2)OCCO3)c1	3%	15	-41%	-5%	23
O=C(CNS(=O)(=O)c1ccc(Br)cc1)N1CCOCC1	0%	-4	-2%	-23%	-22
Cc1ccc(COc2ccc(-c3cc(C(F)(F)F)n4nc(C)cc4n3)cc2)cc1	-7%	.	.	.	.
CCOC(=O)c1ccc(-n2c(CCC(=O)O)ccc2-c2ccc(Br)cc2)cc1	11%	.	.	.	.
Brc1ccc(-c2csc(N/N=C/c3ccco3)n2)cc1	2%	40*	.	?	71*
COc1ccccc1N=C1SCC(=O)N1Cc1ccco1	-4%	1	4%	-18%	14
COCCCN1C(=O)c2ccc(C(=O)Nc3cccc(OC)c3)cc2C1=O	1%	37*	-3%	15%	53*
COC(=O)c1cn(CC(=O)NCc2ccco2)c2ccccc12	-9%	15*	8%	?	50*
CCOC(=O)CC1(NC(=O)C2CCC(=O)N(CCc3ccc(OC)cc3)C2)CCCCC1 (stereo not drawn)	-3%	29*	-4%	124%	2
Cc1cc(C)c(NC(=S)N(C)C)cc1C	-1%	-4	-8%	-4%	36
CC1CCN(C(=S)Nc2ccc(SC(F)F)cc2)CC1	?	59*	5%	-28%	64*
Cc1ccc(-c2nnn3c2nc(NCC(C)c2ccccc2)c2ccccc23)cc1 (stereo not drawn)	1%	.	.	.	.
O=C(OCC1COc2ccccc2O1)c1ccccc1F (stereo not drawn)	?	19*	-12%	-4%	25
CNC1=CN=C(c2ccccc2)c2cc(Cl)ccc2N1	.	-1	.	.	-13
Cn1cc(C(=O)C(=O)NC2CCCCC2)c2ccccc21	?	33*	-4%	1%	55*
Cn1cccc1/C=N/NC(=O)c1ccc[n+]([O-])c1	11%	-2	.	-9%	18
CN1CCSc2ccc(C(=O)NCc3cccc(F)c3)cc21	-10%	13*	9%	-34%	17
CC(=O)c1ccc(NC(=O)CSc2ccc(-c3sc(C)nc3C)nn2)cc1	1%	13*	-5%	59%	18
O=C(COc1ccc2ccccc2c1)N1CCN(Cc2c[nH]c3ccccc23)CC1	-10%	17*	?	102%	19
O=C(/C=C/c1ccc2c(c1)OCO2)N1CCN(c2ccc(Cl)cc2)CC1	0%	-2	4%	-15%	-3
CCn1cnc2cc(NCc3ccc(Cl)cc3)ccc21	0%	41*	-5%	-1%	119*
Cc1nc(C)c(CCNS(=O)(=O)c2ccc(C)c(C)c2)s1	4%	.	.	.	.
CN(C(=O)COC(=O)c1cccnc1Nc1ccccc1F)C1CCS(=O)(=O)C1 (stereo not drawn)	3%	28*	-12%	51%	65*
COc1cccc(NS(=O)(=O)NC(=O)c2c[nH]c3ccccc23)c1	-2%	45*	?	69%	53
COCCn1c(SCC(=O)c2ccc(C)cc2C)nc2cc(C(=O)NC3CCCC3)ccc2c1=O	8%	.	.	.	.
COCC(=O)Nc1sc2c(c1C(=O)OC)CCCC2	?	14	-53%	55%	13
CCOC(=O)Nc1ccc(Cc2ccncc2)cc1	5%	26*	-2%	-9%	29
Cc1cccc(-c2nnc(SCc3cc(=O)[nH]c4ccccc34)n2C)c1	-19%	-4	8%	-11%	8
